Screens from PubChem.
Rows were chosen to be rich in hits. Some 3.5% of all compounds tested hit in one or more screens of this group.
MITF primary – blocks human microphthalmia-associated transcription factor. O75030. AlphaScreen MITF homodimerization, bead proximity signal. inhibition, % at 2.6 µM. 650,000 compounds, 0.91% hits. AID 1259374; in the data active = inhibition above about 50%
GPR151 activ – activators of human GPR151. PathHunter beta-arrestin GPR151 cells, luminescence. activation, % at 11.2 µM. 650,000 compounds, 1% hits. AID 1508602; in the data active = activation above about 4.9%
FBW7 act – human FBW7 E3 ligase activation, primary screen. AlphaScreen FBW7–phospho-cyclin E peptide binding, activator screen. normalized activity (activation), % at 26.1 µM. Q969H0. 650,000 compounds, 0.13% hits; in the data active = normalized activity above about 1.9%;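 also: purified mutant Fbw7 with reduced substrate affinity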
Target sequence (Q969H0 whole entry, looked up): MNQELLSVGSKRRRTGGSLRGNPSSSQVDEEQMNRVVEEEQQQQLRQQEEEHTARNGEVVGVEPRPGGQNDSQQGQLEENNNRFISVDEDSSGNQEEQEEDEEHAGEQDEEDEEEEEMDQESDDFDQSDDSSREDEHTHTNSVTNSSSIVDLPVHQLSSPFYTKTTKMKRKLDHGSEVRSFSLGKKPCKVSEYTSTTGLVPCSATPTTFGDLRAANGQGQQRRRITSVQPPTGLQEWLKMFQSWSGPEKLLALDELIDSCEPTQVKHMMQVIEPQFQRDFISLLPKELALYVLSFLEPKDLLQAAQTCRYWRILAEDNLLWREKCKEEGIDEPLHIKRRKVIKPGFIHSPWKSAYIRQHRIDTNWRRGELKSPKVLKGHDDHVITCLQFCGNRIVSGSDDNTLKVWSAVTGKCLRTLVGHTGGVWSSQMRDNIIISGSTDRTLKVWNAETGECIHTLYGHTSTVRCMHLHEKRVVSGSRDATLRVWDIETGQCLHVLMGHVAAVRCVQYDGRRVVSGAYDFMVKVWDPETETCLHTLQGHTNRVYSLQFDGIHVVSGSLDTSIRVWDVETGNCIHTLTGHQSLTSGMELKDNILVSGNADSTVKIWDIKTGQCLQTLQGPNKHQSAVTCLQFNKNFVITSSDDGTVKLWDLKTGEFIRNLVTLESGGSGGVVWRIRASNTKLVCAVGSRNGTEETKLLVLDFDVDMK
TEAD-YAP inh – TEAD-YAP interaction inhibition | HEK-TIYL cells, TEAD-Gal4/YAP UAS-luciferase luminescence | inhibition, % at 9.12 µM | 640,000 compounds, 1.4% hits | AID 1259422; in the data active = inhibition above about 32%
Numbers stand for hits; n = inactive.

SMILES	MITF primary	GPR151 activ	FBW7 act	TEAD-YAP inh
CCOC(=O)c1c(NC(=O)c2ccc(S(=O)(=O)N3CC(C)CC(C)C3)cc2)sc2c1CCCC2 (stereo unspecified)	n	n	n	n
CC(C)(C)NC(=O)C(OC(=O)c1ccco1)c1ccc(Cl)cc1 (stereo unspecified)	n	n	n	n
COc1ccc(OCC(=O)Nc2cc([N+](=O)[O-])ccc2O)cc1	n	n	n	90
CCC(=O)Nc1nnc(-c2ccc3c(c2)CCCC3)o1	n	n	n	n
COc1ccc(-c2noc(-c3ccco3)n2)cc1	n	n	n	60
CC(=O)C(c1ccccc1)C(C#N)(C#N)C(C#N)C#N (stereo unspecified)	n	n	n	n
COc1cccc(/C=N/NC(=O)C2CCCN2S(=O)(=O)c2ccc(C)cc2)c1 (stereo unspecified)	n	n	n	n
Cc1ccc(-c2ccc(OCCN3CCOCC3)nc2)cc1	n	n	n	n
COCCCNCCCOc1c(Cl)cc(C)cc1Br	n	n	n	51.1
CCOC(=O)c1ccc2nc(C)cc(Nc3cccc(O)c3)c2c1	n	n	n	75
Cc1cccc(NC(=O)N2CCC(c3nnc(C4CC4)s3)CC2)c1	n	n	3.1	n
CCN(CC)C(=O)C1CCCN(Cc2cccc(OC)c2OC)C1 (stereo unspecified)	n	n	n	n
C/C(=N/NC(=O)c1ccccc1)C1CC1	n	n	n	n
c1ccc(CNc2ncnc3sccc23)nc1	n	n	n	n
NC(=S)N/N=C/c1cc([N+](=O)[O-])ccc1O	100.1	n	n	n
COc1cc(NC(=O)c2cncc(-c3cccc(C(C)=O)c3)c2)cc(OC)c1OC	n	n	n	59
O=c1c(O)cccc2cc(O)c(O)c(O)c12	89.8	n	n	n
Cc1cccnc1CCNC(=O)c1cc(COc2ccc3ncccc3c2)on1	n	n	n	n
CCC(=O)NC(c1ccc(Cl)cc1)c1cc(Cl)c2cccnc2c1O (stereo unspecified)	n	n	n	n
COc1cc(/C=C2/C(=N)N3OC(C)=CC3=NC2=O)ccc1OCCOc1cccc(C)c1	n	n	n	n
N#Cc1cnc(N)c(C#N)c1Nc1ccccc1	n	n	n	38
Cc1noc(C)c1-c1nc2ncnc(Nc3ccc(N4CCOCC4)cc3)c2[nH]1	n	n	n	32.6
CCCOc1ccc(C(=O)NC(=S)Nc2ccccn2)cc1	n	n	n	50.8
O=C(Cc1ccccc1)N/N=C/c1ccc(O)c2ncccc12	98	n	n	n
CC(=O)NC(c1ccc(F)cc1)c1ccc2cccnc2c1O (stereo unspecified)	n	n	n	85.1
SMILES	MITF primary	GPR151 activ	FBW7 act	TEAD-YAP inh
COc1ccc2c(c1)C(C)CC(C)(C)N2C(=O)CCl (stereo unspecified)	n	n	n	41
CCOC(=O)c1oc2ccccc2c1Cn1nnc(-c2ccccc2)n1	n	n	n	n
COc1ccc(CN2CCOc3ccc(C(O)c4cccnc4)cc3C2)cc1C (stereo unspecified)	n	n	n	n
Nc1c(C(=O)Nc2cccc3ccccc23)sc2nc3c(cc12)C(=O)CCC3	n	n	n	61.2
CCCCNC(=O)c1cc2c(=O)n(C)c3ccccc3c2n1C	n	n	n	n
O=C(Nc1cccc(C(=O)N2CCOCC2)c1)c1ncn[nH]1	n	n	n	n
Cn1c(C(=O)NCCCN2CCCC2)cc2sccc21	n	n	n	n
Cc1cc2nnc(SCC(=O)Nc3ccc(S(N)(=O)=O)cc3)n2c2ccccc12	n	n	n	n
CCOC(=O)c1c(-c2ccc(C)cc2)csc1NC(=O)CN1CCOCC1	n	n	n	n
O=C(CS(=O)(=O)c1ccc(Cl)cc1)Nc1ccc(-c2nnc3n2CCCCC3)cc1	n	n	n	n
COc1cncc(-c2cnc3ccc(NC4CCOCC4)nn23)c1	n	n	n	42.4
COc1ccc(S(=O)(=O)N2CCCc3ccccc32)cc1	n	n	n	57.9
CC[C@@]1(O)C(=O)OCc2c1cc1n(c2=O)Cc2cc3cc(O)ccc3nc2-1	n	n	n	84.0
CC1=NOC(=O)/C1=C\c1cc(Br)c(O)c(Br)c1	68	n	n	n
COc1ccc(-c2cnc(NC3CC3)nc2)cc1	n	n	n	37.8
CCc1ccc2oc(-c3ccc(NC(C)=O)cc3)nc2c1	n	n	n	n
COC(=O)C1=C(C)N(CCc2ccccc2)C(=O)/C1=C\c1cccc([N+](=O)[O-])c1	n	n	n	n
Nc1c(C(=O)N2CCOCC2)sc2nc(-c3cccs3)cc(C(F)(F)F)c12	n	n	n	n
C=CCC1S/C(=N\N=C\c2cccc([N+](=O)[O-])c2)NC1=O (stereo unspecified)	n	n	2.3	n
CCNc1ccc(C(=O)N/N=C(\C)c2cccs2)cc1[N+](=O)[O-]	n	n	n	50
O=c1cnn([C@@H]2O[C@H](CO)[C@@H](O)[C@H]2O)c(=O)[nH]1	n	n	n	47.7
CCOc1ccccc1N1CCN(C(=O)c2cc(-c3ccccc3)nc3ccccc23)CC1	n	n	n	45
CC(C)CC(NC(=O)C1CCC(C)CC1)C(=O)N1CCN(c2ccccn2)CC1 (stereo unspecified)	n	n	n	n
CC(=O)Nc1ccc(Nc2ncnc3nc(Nc4cccc(N(C)C)c4)[nH]c23)cc1	n	n	n	n
CC(=O)O/N=C(\N)c1nonc1N1CCOCC1	n	n	1.9	n
SMILES	MITF primary	GPR151 activ	FBW7 act	TEAD-YAP inh
COc1ccc(OC)c(NC2=CC(=O)CC(c3ccccc3)C2)c1 (stereo unspecified)	n	n	n	55
COc1cc(Nc2nc(NCCc3ccc(O)cc3)c3[nH]cnc3n2)cc(OC)c1OC	n	n	n	46.0
O=C(Cn1c(=O)[nH]c2ccccc21)NCc1ccc2c(c1)OCO2	n	n	n	74.5
COC(=O)c1ccc(/C=C/C(=O)c2ccc(F)cc2)cc1	n	n	n	n
COc1ccc(-c2nc(NCc3nc4ccccc4[nH]3)c3ncn(-c4ccsc4)c3n2)cc1	n	n	n	n
O=C(Nc1ccc(-c2nc3ccccc3o2)cc1)c1cc([N+](=O)[O-])ccc1Cl	n	n	n	n
COc1cc(/C=C2\SC(N)=NC2=O)ccc1OC(=O)c1ccc(Cl)cc1	n	n	n	n
CCCOc1ccc(C2Oc3ccc(Br)cc3C3CC(c4ccccc4)=NN32)cc1 (stereo unspecified)	n	n	n	n
COc1ccc(-c2nc(C(=O)Nc3cc(OC)c(OC)c(OC)c3)cs2)cc1	n	n	n	n
CCOC(=O)c1cc(CC)sc1Nc1nc2ccccc2nc1N1CCOCC1	n	n	n	n
Cc1ccc(NC(=O)Cn2nnc(-c3ccccc3NC(=O)c3cccs3)n2)cc1	n	n	n	54.0
COC(=O)c1cnn2c(C)c(Cc3ccc(F)cc3)c(C)nc12	n	n	n	36
Cc1csc(NC(=O)c2c(-c3c(F)cccc3Cl)noc2C)n1	n	n	n	n
